# Only some compounds are listed: those with a hit (about 3.1% of all), similar ones and a draw of the others.
# SKKanGAS inh – SKKanGAS growth inhibition | 1.3% of 300,000 active | inhibition, % at 7.5 µM | S. pyogenes SKKanGAS, kanamycin growth, BacTiter-Glo, 6 h | AID 1662;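 active = mean replicate score, as percent of positive control median, at least 50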;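 note: strain carries kanamycin resistance gene driven by streptokinase promoter and grows in 40 µg/ml kanamycin; loss of luminescence reflects streptokinase promoter inhibition or plain growth inhibition; 0% = median of DMSO wells and 100% = positive control at its reference dose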
# PP5 primary – PP5 (human) phosphatase inhibition | P53041 | purified PP5c, OMFP substrate fluorescence | inhibition, % at 6.7 µM | 0.18% of 320,000 active | AID 1987;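 active = inhibition above the campaign's mean inhibition across all tested compounds plus 3 SD, cut at about 9.5% in these data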;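 note: 0% = DMSO only and 100% = 100 µM cantharidin control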
# CSC inhib – blocks cancer stem cells; AID 2717; inhibition, % at 7.5 µM; cancer stem cell-like cells viability, luminescence; 1.1% of 300,000 active; in the data active = inhibition above about 75%; tested in HMLE shEcad cells
# PP1 counter – PP1-alpha (human) inhibition in PP5 counter-screen; inhibition, % at 6.7 µM; purified PP1alpha, OMFP fluorescence; AID 2235; P62136; 0.9% of 320,000 active;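 active = inhibition above the mean inhibition of all tested compounds plus 3 SD, computed separately for each screening campaign, cut at about 15% in these data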
# Target sequence (P62136 whole entry, looked up): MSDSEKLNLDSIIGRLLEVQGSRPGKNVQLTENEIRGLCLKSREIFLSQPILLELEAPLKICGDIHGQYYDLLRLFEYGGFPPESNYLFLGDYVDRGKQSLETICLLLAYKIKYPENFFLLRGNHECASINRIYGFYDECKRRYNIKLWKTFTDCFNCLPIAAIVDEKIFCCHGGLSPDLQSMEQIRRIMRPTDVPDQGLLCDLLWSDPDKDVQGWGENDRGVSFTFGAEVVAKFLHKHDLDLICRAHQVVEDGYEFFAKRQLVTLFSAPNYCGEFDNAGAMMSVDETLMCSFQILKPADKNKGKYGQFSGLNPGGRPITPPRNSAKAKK
# Beta cell apopt – blocks beta cell apoptosis; protection from apoptosis, % (concentration not given with the values); INS-1E cytokine-induced death, ATP luminescence, 48 h; percent of positive-control rescue, neutral wells zero; AID 435005; 0.8% of 300,000 active;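 active = Every replicate reaches about 75%, or at least half do and their mean reaches it too, limit read from the data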;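 note: 0% = cytokine-treated negative control wells and 100% = positive control rescue; higher means more ATP so stronger rescue from cytokine killing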
# * marks the source's active call; other numbers are inactive results; ? = inconclusive; . = no result given.
SMILES,SKKanGAS inh,PP5 primary,CSC inhib,PP1 counter,Beta cell apopt
CCOc1ccc(C(=O)Nc2nnc(S(=O)(=O)N(C)Cc3ccco3)s2)cc1,7.1,-0.3,15.6,17.1*,1.4
CC/C(Cc1ccccc1)=N/NC(=O)c1cccc(Br)c1,3.8,0.0,-22.1,-0.7,-2.3
COc1ccc(NC(=O)CN(C)C(=O)/C=C/c2cn(-c3ccccc3)nc2-c2ccc(F)cc2)cc1,63.1*,3.5,7.9,-9.9,-0.9
O=C(CN1CCCC1)Nc1ccccc1Sc1ccccc1,7.7,-3.0,-11.5,-3.2,-7.1
Cc1ccccc1C(=O)N1CCCC(N2CCN(Cc3ccc4c(c3)OCO4)CC2)C1 (stereo not given),-2.7,1.6,1.9,-4.0,1.3
COc1ccc(NC(=O)C(CCCCNC(=O)OC(C)(C)C)NC(=O)OCc2ccccc2)cc1 (stereo not given),-12.2,6.0,7.1,1.9,-5.1
COc1ccc(COc2ccccc2C(=O)NCc2ccccc2)cc1F,10.2,4.4,11.5,1.4,.
CC(C)(C)C(=O)Nc1ccc(C(=O)N/N=C/c2ccccc2OC(=O)c2ccc(Cl)cc2)cc1,23.0,4.6,15.9,-2.3,103.4*
COc1ccc(/C=N/Nc2cc(C)nc3ccc(OC)cc23)c(OC)c1,-3.8,1.8,101.2*,13.8,116.8*
COc1ccc(-c2[nH]ncc2N=Nc2cc(C)cc(C)c2)cc1,?,1.3,7.5,2.7,18.5
Cc1ccc(O)c(C2=NNC(c3ccc(Cl)cc3)C2)c1 (stereo not given),56.7*,-2.1,19.2,-3.5,7.3
CS(=O)(=O)Nc1ccc(C(=O)Nc2ccccc2-c2ccccc2)cc1,-0.2,-0.1,-9.9,-1.9,-5.9
CC(NCC(O)COCCC12CC3CC(CC(C3)C1)C2)c1ccccc1 (stereo not given),7.8,0.0,105.2*,11.8,88.5*
COC(=O)c1sc2ccccc2c1NC(=O)c1ccc(S(=O)(=O)N2CCCC(C)C2)cc1 (stereo not given),5.8,1.2,29.5,-0.8,3.5
Cn1c(=O)cc(SCC(=O)NCc2ccco2)c2ccccc21,-7.8,3.1,-0.7,2.9,-11.9
COc1cc(C(=O)NNC(=O)/C=C/c2ccccc2)cc(OC)c1OC,.,.,9.9,.,4.2
O=C(C1=C(O)C(=O)N(CCN2CCOCC2)C1c1cccc(Br)c1)c1cc2ccccc2o1 (stereo not given),11.0,1.4,-7.9,18.5*,-7.1
CCn1cc(C(=O)O)c(=O)c2cc(F)c(N3CCNCC3)cc21,3.9,3.9,.,7.0,.
O=C(Cn1ncc(Cl)c(Cl)c1=O)NCC1CCCCC1,.,0.6,99.7*,-6.6,-7.9
CC(C)(C)c1ccc(C2CC2C(=O)N/N=C\c2ccc[nH]2)cc1 (stereo not given),13.0,4.7,0.4,3.3,108.5*
NS(=O)(=O)c1ccc(Oc2ccc(S(N)(=O)=O)cc2)cc1,6.2,0.8,-9.8,-2.8,-4.1
CC1=Nc2ccccc2/C1=C\c1sc(Nc2ccc(C)cc2)nc1O,37.4,3.0,84.9*,2.9,41.8
COc1ccccc1NC(=O)Nc1ccnn1C1CCN(C(=O)c2cccnc2)CC1,0.5,0.8,-1.8,-3.2,-3.4
Cc1cccc[n+]1CC(=O)/C=C1\N(C)c2ccccc2C1(C)C,0.5,4.2,31.2,4.8,14.5
CCOc1ccc(Nc2c3ccccc3nc3ccccc23)cc1,-6.1,5.2,56.4,-1.8,78.7*
SMILES,SKKanGAS inh,PP5 primary,CSC inhib,PP1 counter,Beta cell apopt
O=C(CCc1nnc(Cc2ccc(-c3ccccc3)cc2)o1)NCCc1cccnc1,-2.6,0.5,-8.4,0.1,-5.6
O=c1[nH]c(C2CCCN(S(=O)(=O)c3ccccc3Cl)C2)nc2c1nnn2Cc1ccc2c(c1)OCCO2 (stereo not given),26.8,2.0,13.4,16.4*,4.0
CCCCc1oc2ccccc2c1C(=O)c1cc(I)c(OCCN(CC)CC)c(I)c1,106.4*,0.1,89.3*,10.3,4.0
O=C(c1cc2sccc2n1Cc1ccc(F)cc1)N1CCN(c2nc3ccccc3s2)CC1,23.1,2.8,25.4,17.3*,100.3*
O=C1CC(c2ccc(O)c(O)c2)Oc2cc(O)cc(O)c21 (stereo not given),1.1,-0.3,2.6,15.5*,1.5
CCCOc1ccccc1OCC(=O)N1CCN(S(=O)(=O)c2ccc(Cl)cc2)CC1,.,0.7,.,-1.3,-2.4
O=C(N/N=C/c1ccccc1F)NC1CCCCC1,-10.3,-1.4,1.3,1.9,1.9
CCC(=O)NC(c1cc(Cl)c2cccnc2c1O)C(C)C (stereo not given),.,-1.3,34.5,-2.7,104.7*
Cc1ccc(-c2cc(-c3ccccc3)nc(N(C)N)n2)cc1,67.9*,2.6,19.0,-2.3,1.1
